From PubChem
Compounds with a hit are over-represented: about 1.6% of the library has one in this group of screens.
PME-1 inh: PME-1 (human) inhibition. recombinant PME-1, FP-Rh probe fluorescence polarization. AID 2130. 320,000 compounds, 0.53% hits. Q9Y570. inhibition, % at 5.9 µM;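 active means inhibition above the campaign mean of all compounds plus 3 SD, cut at about 26% in these data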;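 further: competitive labeling of PME-1 active site by serine hydrolase directed probe; 0% = PME-1 with DMSO and 100% = wells lacking PME-1 enzyme; inhibitors block probe labeling so polarization falls and inhibition rises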
LYPLA1 counter: counter-screen for PME1 inhibitors: inhibitors of human LYPLA1. O75608. recombinant LYPLA1, FP-Rh probe fluorescence polarization. inhibition, % at 5.9 µM. 320,000 compounds, 0.16% hits;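 active means inhibition above the mean of all tested compounds plus 3 SD, set per campaign, cut at about 14% in these data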;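 further: inhibitors block serine hydrolase probe labeling of LYPLA1 so polarization falls; 0% = enzyme with DMSO and 100% = wells lacking LYPLA1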
Fam108B counter: blocks mouse Fam108B hydrolase in RBBP9 counter-screen; recombinant Fam108B, FP-Rh probe fluorescence polarization; inhibition, % at 9.51 µM; 300,000 compounds, 0.33% hits;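 active means inhibition above the screen mean inhibition plus 3 SD, computed separately per campaign, cut at about 18% in these data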;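 further: inhibitors lower polarization as less probe binds the enzyme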
PREPL inh: inhibits the human prolyl oligopeptidase-like enzyme; recombinant PREPL, fluorescence polarization activity-based probe; Q4J6C6; 320,000 compounds, 0.68% hits; inhibition, % at 5.96 µM; in the data active means inhibition above about 43%;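 further: 0% = enzyme with DMSO and 100% = wells lacking enzyme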
LYPLA2 counter: counter-screen for PME1 inhibitors: inhibitors of human LYPLA2. O95372. recombinant LYPLA2, FP-Rh probe fluorescence polarization. inhibition, % at 5.9 µM. 320,000 compounds, 0.38% hits. AID 2177;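 active means inhibition above the screen-wide mean plus 3 SD, limit set per campaign, cut at about 26% in these data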;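 further: 0% = LYPLA2 with DMSO and 100% = wells lacking LYPLA2 enzyme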
MEX-5 binding: C. elegans MEX-5 TCR-2 RNA binding activity; Q9XUB2; MEX-5/FITC-TCR2 RNA binding, fluorescence polarization; hits give low values; activity score (negative = inhibition of binding), % at 10 µM; 300,000 compounds, 0.38% hits;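 active means inhibition past about -25% in most replicates, and total fluorescence under double the plate's negative control median, limit read from the data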;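 further: 0% = DMSO and -100% = 5 µM competing unlabeled TCR2 RNA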
Target sequence (Q9XUB2 whole entry, looked up): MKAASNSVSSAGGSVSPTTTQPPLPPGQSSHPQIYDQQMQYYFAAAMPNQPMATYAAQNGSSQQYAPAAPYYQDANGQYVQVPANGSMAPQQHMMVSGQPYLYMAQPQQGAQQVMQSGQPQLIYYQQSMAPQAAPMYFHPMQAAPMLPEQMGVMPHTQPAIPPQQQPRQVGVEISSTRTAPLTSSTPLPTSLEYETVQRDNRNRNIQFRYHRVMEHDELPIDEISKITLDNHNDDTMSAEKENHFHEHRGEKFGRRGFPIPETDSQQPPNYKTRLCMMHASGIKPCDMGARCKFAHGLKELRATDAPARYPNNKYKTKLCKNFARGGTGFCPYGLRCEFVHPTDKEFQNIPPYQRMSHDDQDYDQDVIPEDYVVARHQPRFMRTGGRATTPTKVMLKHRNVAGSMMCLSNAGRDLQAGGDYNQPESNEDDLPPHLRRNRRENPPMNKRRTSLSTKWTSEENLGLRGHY
Starred values were filed as active, the others as inactive.

How did C=CCn1c(C)cc(-c2csc(NCC)n2)c1C do in these assays?
PME-1 inh: -14; LYPLA1 counter: -1; Fam108B counter: -1; PREPL inh: 4; LYPLA2 counter: -5; MEX-5 binding: -7

How did O=C1COc2ccc(C(=O)COC(=O)c3ccccc3F)cc2N1 do in these assays?
PREPL inh: 21

How did CN(c1ccc(OCC(=O)N2CCOCC2)cc1)S(=O)(=O)c1ccc(F)cc1 do in these assays?
PME-1 inh: -3; LYPLA1 counter: 2; Fam108B counter: 1; PREPL inh: -6; LYPLA2 counter: -3; MEX-5 binding: 1

How did Cc1ccc(C(=O)NCc2ccccn2)o1 do in these assays?
PME-1 inh: -4; LYPLA1 counter: 2; Fam108B counter: 0; PREPL inh: 2; LYPLA2 counter: -3; MEX-5 binding: -4

How did Cc1ccc(/C=C/C(=O)O)cc1S(=O)(=O)N1CCCCC1 do in these assays?
PME-1 inh: 2; LYPLA1 counter: -3; Fam108B counter: -1; PREPL inh: 3; LYPLA2 counter: 2; MEX-5 binding: -30*

What do the screens show for `CCCOc1ccc(C(=O)N/N=C/c2c[nH]c3ccc(Br)cc23)cc1`?
PME-1 inh: 22; LYPLA1 counter: -9; Fam108B counter: 8; PREPL inh: 17; LYPLA2 counter: -6; MEX-5 binding: 2

Results for Cc1cc(OCC(=O)Nc2ccc(S(=O)(=O)N3CCN(C)CC3)cc2)ccc1Cl ?
PME-1 inh: -7; LYPLA1 counter: -8; Fam108B counter: 3; PREPL inh: 6; LYPLA2 counter: 6; MEX-5 binding: -3

Results for O=c1[nH]c(=S)[nH]c2c1C(c1ccc(Br)cc1)c1c([nH]c(=S)[nH]c1=O)O2 ?
PME-1 inh: -54; LYPLA1 counter: -5; Fam108B counter: -7; PREPL inh: 9; LYPLA2 counter: -10; MEX-5 binding: -71*

Results for O=C1CC(c2ccccc2)c2cc(O)ccc2O1 (stereo not drawn) ?
PME-1 inh: -1; LYPLA1 counter: 3; Fam108B counter: 1; PREPL inh: 8; LYPLA2 counter: 1; MEX-5 binding: 0

How did CCOc1ccc(/C=N/NC(=O)c2cc3c(OC)cccc3[nH]2)cc1 do in these assays?
PME-1 inh: -2; LYPLA1 counter: -7; Fam108B counter: 1; PREPL inh: 2; LYPLA2 counter: 6; MEX-5 binding: 5

Results for N#CC1=C(N)N2C(=C(C#N)C1c1ccccc1)Sc1ccccc12 (stereo not drawn) ?
PME-1 inh: -2; LYPLA1 counter: -2; Fam108B counter: 1; PREPL inh: 1; LYPLA2 counter: -6; MEX-5 binding: -33*

Results for Cc1ccc(S(=O)(=O)N2CCN(C(=O)Cn3c(=O)cnc4ccccc43)CC2)cc1 ?
PME-1 inh: 37*; LYPLA1 counter: -1; PREPL inh: 11; LYPLA2 counter: 5

How did CN1CC=C2C(C#N)=C(N)C(C#N)(C#N)[C@H](c3cccs3)[C@H]2C1 do in these assays?
PME-1 inh: 6; LYPLA1 counter: 3; Fam108B counter: -2; PREPL inh: 7; LYPLA2 counter: 3; MEX-5 binding: -68*

How did CN1CCN(Cc2cccc(Oc3ccccc3)c2)CC1 do in these assays?
PME-1 inh: 0; LYPLA1 counter: -2; Fam108B counter: 3; PREPL inh: 2; LYPLA2 counter: -1; MEX-5 binding: 1

How did CCCCOC(=O)c1ccc(N=Nc2c(C)c(C#N)c(O)[nH]c2=O)cc1 do in these assays?
PME-1 inh: -4; LYPLA1 counter: 4; Fam108B counter: 5; PREPL inh: 17; LYPLA2 counter: 3; MEX-5 binding: -63*

How did O=C(O)c1cc(Cl)c2c(c1)[C@@H]1C=CC[C@@H]1[C@H](c1ccc(S(=O)(=O)N3CCOCC3)cc1)N2 do in these assays?
PME-1 inh: 0; LYPLA1 counter: -1; Fam108B counter: 1; PREPL inh: 11; LYPLA2 counter: -1; MEX-5 binding: -26*

How did COc1ccc(S(=O)(=O)C(C#N)c2nc3ccccc3nc2N2CCC(C)CC2)cc1 (stereo not drawn) do in these assays?
PME-1 inh: -1; LYPLA1 counter: 4; Fam108B counter: 1; PREPL inh: 13; LYPLA2 counter: 1; MEX-5 binding: -47*

Results for COCCn1nnnc1CN(CCc1ccccc1)Cc1cc2cc(OC)ccc2[nH]c1=O ?
PME-1 inh: 1; LYPLA1 counter: 2; Fam108B counter: -1; PREPL inh: 54*; LYPLA2 counter: 1; MEX-5 binding: -4

What do the screens show for `COc1cc(/C=N/NC(=O)COc2ccccc2[N+](=O)[O-])ccc1OC(=O)c1ccco1`?
PME-1 inh: -4; LYPLA1 counter: -1; Fam108B counter: 0; PREPL inh: 101*; LYPLA2 counter: 1; MEX-5 binding: -1

What do the screens show for `COCCN1C=C2C(=O)C(C)(OC(=O)CCC(=O)OC)C(=O)C=C2C=C1C1CC1` (stereo not drawn)?
PME-1 inh: 6; LYPLA1 counter: 0; Fam108B counter: 6; PREPL inh: 19; LYPLA2 counter: 1; MEX-5 binding: -10

What do the screens show for `CCOc1cc(-c2cc(-c3ccc(N)cc3)nc(N)c2C#N)ccc1O`?
PME-1 inh: 41*; LYPLA1 counter: 2; Fam108B counter: 14; PREPL inh: 24; LYPLA2 counter: -6; MEX-5 binding: 1

What do the screens show for `O=[N+]([O-])c1ccc(N=Nc2ncc[nH]2)cc1`?
MEX-5 binding: -32*

How did O=C(CCc1nnc(CCCCc2ccccc2)o1)NCCN1CCOC1=O do in these assays?
PME-1 inh: -1; LYPLA1 counter: -6; Fam108B counter: 7; PREPL inh: 8; LYPLA2 counter: -2; MEX-5 binding: 1

Results for N=C1/C(=C\c2ccc(OC(=O)c3ccc(F)cc3)cc2)C(=O)N=C2SC(N3CCCC3)=NN12 ?
PME-1 inh: 12; LYPLA1 counter: -3; Fam108B counter: 0; PREPL inh: 33; LYPLA2 counter: 0; MEX-5 binding: -2

What do the screens show for `Cc1ccc(N/N=C(\C#N)C(=O)c2ccsc2)cc1`?
PME-1 inh: -10; LYPLA1 counter: 0; Fam108B counter: 2; PREPL inh: 5; LYPLA2 counter: 5; MEX-5 binding: -1

How did O=C(c1cccc(N2C(=O)c3ccccc3C2=O)c1)N1CCCCCC1 do in these assays?
PME-1 inh: -21; LYPLA1 counter: 5; Fam108B counter: 2; PREPL inh: 16; LYPLA2 counter: 2; MEX-5 binding: 0

Results for CCOc1ccc(NC(C)=O)cc1[N+](=O)[O-] ?
PME-1 inh: 3; LYPLA1 counter: 8; Fam108B counter: 3; PREPL inh: -2; LYPLA2 counter: 0; MEX-5 binding: -1
